# In the OligoGym collection:
# Molecular target: KRTAP13-2
# Assay: pooled miR-30 sensor sort-seq; sequence = guide strand
# Conditions: shRNA
# Also: reference of the scale not given here.
row,Sequence,sensor-assay potency score (higher = more potent)
1,TAAGTCGTCTTGCAAGGACTGC,-0.646
2,TCCACATAGGACGTCTGGCAGC,-2.1
3,TAACCCAGGGATCTGACACCAC,-0.823
4,TAGGACGTCTGGCAGCTGGTGG,-1.01
5,TGGTCTGTAACAAGGAGACTGG,-0.828
6,TCCAGATCCATAGCCGAGGGAA,-1.28
7,TCGTCTTGCAAGGACTGCAGAG,-0.616
8,AGGTAGTCACCACAGGAGCGGG,-1.51

# Molecular target: KRTAP4-5
# Assay: as above
# Conditions: shRNA
row,Sequence,sensor-assay potency score (higher = more potent)
1,TTATATGAGATCATCACAGTTA,0.439
2,TGGAGATGCAGCAGCTAGGGTG,-1.53
3,TAACATATTTTAATGAATGTGA,-0.0651
4,ATGAATGTGATTGTCTGTCATT,-1.58
5,TTAATGAATGTGATTGTCTGTC,0.0544
6,ATTCACAGCAATAGGGGCGGCA,-0.786
7,TTTAATGAATGTGATTGTCTGT,0.174
8,TGGTCTGGCAGCAGCAGGGGCG,-1.72
9,TAGGGTGGCAGCAGGTGGGCTG,-0.712
10,TGGTAGCACACAGACTGGCAGC,-1.41
11,TGGATTCACAGCAATAGGGGCG,-0.512
12,TGCTCAGAGCTGACAGAGCCAC,-1.57
